The record followed here is PubChem BioAssay (NCATS).

Assay [1] can be described thus: qHTS Assay for Identifying Gametocytocidal Compounds (AID 743244).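 Also: % is scaled to controls: 0 for no effect and ±100 for the full control effect; actives lower the fluorescent signal which means gametocytes are killed.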 To be noted: P. falciparum 3D7 stage III-V gametocytes, alamarBlue, 72 h; max response: stronger effect = lower value. In short, it runs like this: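 Compounds are pinned into medium, gametocytes (stage III–V, 3D7, 20,000 cells/well) added, and plates held 72 h at 37 °C in 5% CO2. AlamarBlue follows for 24 h before fluorescence reading.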
Background: qHTS replaces the single test concentration by a dilution series.

Assay [2] in a line: qHTS assay for measurement of the activity of small molecule inhibitors on Zika virus induced Caspase-3 activity in human iPSC derived neural progenitor cells (hNPCs) (AID 1224857). Also: % of control where 0% means no effect; nearly all actives have a fitted effect of over 65% in size. In short, it runs like this: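 Pretreat hNPCs with compound 1 h; infect ZIKV 2 FFU/cell; 6 h 37 C, 5% CO2; Caspase-Glo 3/7, 30 min RT; luminescence; normalize to no-virus and virus-only wells.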
A short description of assay [3]: P-glycoprotein substrates identified in KB-8-5-11 adenocarcinoma cell line, qHTS therapeutic library screen (AID 1346987). Also: nearly all actives have a fitted effect of over 65% in size. Also: potency is read from the fitted curve at half-maximal effect. In short, it runs like this: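 Compounds are pinned in dose-response onto KB-8-5-11 cells (500 cells/well, colchicine-free medium) and left 72 h at 37 degree C. CellTiter-Glo luminescence then yields AC50 values.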
A short description of assay [4]: qHTS assay for measurement of the activity of small molecule inhibitors on Zika virus induced Caspase-3 activity in human astrocytoma cells (AID 1224859).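 Also: plate controls were ZIKV-infected untreated cells for no effect and uninfected cells for full effect.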 In short, it runs like this: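 Human SNB-19 astrocytoma cells in RPMI 1640 with 10% FBS receive compound one hour ahead of Zika virus at 2 FFU/cell. After 6 h infection, caspase-3/7 activity is detected by Caspase-Glo luminescence.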

Assay [5] is described as follows: qHTS profiling of the MIPE4 collection as inhibitors of Plasmodium falciparum (3D7) proliferation (AID 743344; call rule not given here;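 also: scaled between DMSO vehicle wells and 0.29 µM artemisinin as full inhibition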). To be noted: P. falciparum 3D7 in erythrocytes, SYBR Green DNA fluorescence, 72 h; at 28.5 µM (top of the series) unless noted. In short, it runs like this:
(§1)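 Parasite DNA was quantified by SYBR Green I fluorescence (ex 485, em 535 nm) after overnight lysis in saponin/Triton buffer at room temperature. Cultures at 0.3% parasitemia and 2.5% hematocrit were first exposed to compound for 72 h at 37 C; signals were normalised to artemisinin (0.29 uM) and vehicle wells.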

Assay [6] can be described thus: qHTS profiling of the MIPE4 collection as inhibitors of Plasmodium falciparum (DD2) proliferation (AID 743345; call rule not given here). To be noted: P. falciparum Dd2 in erythrocytes, SYBR Green DNA, 72 h; at 28.5 µM (top of the series) unless noted. In short, it runs like this:
as §1

A short description of assay [7]: qHTS profiling of the MIPE4 collection as inhibitors of Plasmodium falciparum (DD2) proliferation (Rep 2) (AID 743346; call rule not given here). To be noted: P. falciparum Dd2 in erythrocytes, SYBR Green DNA, 72 h; at 28.5 µM (top of the series) unless noted. In short, it runs like this:
as §1

Assay [8] in a line: qHTS profiling of the MIPE4 collection as inhibitors of Plasmodium falciparum (HB3) proliferation (AID 743347; call rule not given here;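 also: plate controls were DMSO vehicle wells for no effect and artemisinin wells for full effect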). To be noted: P. falciparum HB3 in erythrocytes, SYBR Green DNA, 72 h; at 28.5 µM (top of the series) unless noted. In short, it runs like this: as §1
Assay [9] is described as follows: qHTS for Activators of Parkin Expression: LOPAC Validation Assay (FLuc Reporter) (AID 720573;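 also: 0% = DMSO and 100% = positive control compounds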). In short, it runs like this:
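FLuc signal from Parkin-promoter coincidence reporter neuronal cells, normalized to DMSO and positive control (100%). Cells (1,500/well) pre-incubated 24 h, then exposed to LOPAC compounds in 7-point dose response for 24 h at 37 C, 5% CO2.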

The target in assay [10] is T1, Hexokinase-4 (Homo sapiens) + Glucokinase regulatory protein (Homo sapiens) (UniProt P35557+Q14397). Description: qHTS assay for inhibitors of recombinant human GCK-GKRP interaction: Diaphorase-coupled assay (AID 743205). The gist of the method:
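A kinetic fluorescence read (Ex 525/Em 590 nm, every minute for 30 minutes) tracked resorufin from a G6PDH-diaphorase coupled GCK reaction. It contained 10 nM GST-GCK, 10 nM FLAG-GKRP, 5 mM glucose, 0.4 mM ATP in Hepes pH 7.6. Normalized to with/without-enzyme DMSO controls.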

Assay [11] deals with T1, Hexokinase-4 (Homo sapiens) + Glucokinase regulatory protein (Homo sapiens). The assay can be described thus: qHTS assay for inhibitors of recombinant human GCK-GKRP interaction: ADP-Glo assay (AID 743206).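 Also: plate controls were DMSO plus enzyme for no effect and no enzyme for full effect.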 The gist of the method:
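Pin-transferred compounds meet a 15 nM GST-GCK/15 nM FLAG-GKRP/2 uM S6P mix (dispense concentrations). ATP is then added to 0.4 mM final with 5 mM glucose, and the reaction runs 60 min at room temperature. ADP is quantified luminescently.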

The target is the same in assay [12]. The assay can be described thus: qHTS assay for inhibitors of recombinant human GCK-GKRP interaction: HTRF assay (AID 743207).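 Also: 0% = DMSO with GCK present and -100% = DMSO wells lacking GCK.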 In short, it runs like this:
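After 60 min equilibration at room temperature with anti-FLAG XL665 and anti-GST antibodies, FRET ratio (665/615 nm, excitation 320 nm) was read. Proteins: GST-GCK and FLAG-GKRP, each 5 nM, plus 2 uM S6P, pH 7.1 buffer; GCK-free wells define minimum signal.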

The nature of assay [13]: Natriuretic polypeptide receptor (hNpr1) antagonism - Pilot counterscreen GloSensor control cell line (AID 1347045; calls by dose curve; also: % is scaled to controls: 0 for no effect and ±100 for the full control effect). In short, it runs like this: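 Control counterscreen: luciferase cGMP-biosensor HEK293 cells (no Npr1) received compound for 30 min at room temperature after GloSensor substrate loading. Luminescence was measured before and 20 min after soluble guanylyl cyclase activation by 50 uM nitroprusside.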
On the technique in general: A counterscreen serves to expose hits that act by an unwanted route or on another target.

Assay [14] is described as follows: qHTS assay for small molecule antagonists of the retinoid-related orphan receptor gamma (ROR-gamma) signaling pathway - cell viability counter screen (AID 720652; active = well fitted curve in the direction sought with a large enough effect in the repeat runs; an effect the other way counts as inactive or inconclusive;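 also: compound exposure lasted 16 hr before ATP read; % is scaled to controls: 0 for no effect and ±100 for the full control effect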). The gist of the method: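 Cytotoxicity counter screen: intracellular ATP (CellTiter-Glo luminescence) measured in the doxycycline-induced CHO RORE-luciferase reporter line after 16 hr compound exposure at 37 C, 5% CO2.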

A short description of assay [15]: qHTS profiling for inhibitors of Plasmodium falciparum (3D7) proliferation (AID 743322).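 Also: infected erythrocytes exposed to compound for 72 h before lysis; 100% = DMSO vehicle wells and 0% = 0.29 µM artemisinin.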 To be noted: P. falciparum 3D7 proliferation; at 28.7 µM (top of the series). The gist of the method: as §1
The nature of assay [16]: qHTS profiling for inhibitors of Plasmodium falciparum (DD2) proliferation (AID 743323; call rule not given here). To be noted: lower = more inhibition; at 28.7 µM (top of the series). In short, it runs like this:
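1536-well qHTS; infected RBCs 0.3% parasitemia/2.5% Hct final; cpd 72 h 37 C 5% CO2; lysis buffer + SYBR Green I, o/n RT dark; FI 485/535; norm. to 0.29 uM artemisinin and DMSO, plate-stack corrected.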

Assay [17] can be described thus: P-glycoprotein substrates identified in KB-3-1 adenocarcinoma cell line, qHTS therapeutic library screen (AID 1346986). Also: nearly all actives have a fitted effect of over 60% in size. The gist of the method: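 72 h cell-killing screen, 500 cells/well, CellTiter-Glo luminescence. Paired lines KB-3-1/KB-8-5-11; P-gp dependence checked by tariquidar co-treatment and HEK-293 MDR-19 versus empty-vector cells.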

Results filed as inconclusive are left out. The source made the active and inactive calls. Unless noted, calls follow the shape of the dose curve; as a rule, active = well fitted curve in the direction sought with a large enough effect; inconclusive = small, poorly fitted or top-dose-only effect, or another doubt; inactive = no such curve, though single readings can be large; an effect the other way counts as inactive or inconclusive.

T1 sequence (P35557 whole entry, looked up): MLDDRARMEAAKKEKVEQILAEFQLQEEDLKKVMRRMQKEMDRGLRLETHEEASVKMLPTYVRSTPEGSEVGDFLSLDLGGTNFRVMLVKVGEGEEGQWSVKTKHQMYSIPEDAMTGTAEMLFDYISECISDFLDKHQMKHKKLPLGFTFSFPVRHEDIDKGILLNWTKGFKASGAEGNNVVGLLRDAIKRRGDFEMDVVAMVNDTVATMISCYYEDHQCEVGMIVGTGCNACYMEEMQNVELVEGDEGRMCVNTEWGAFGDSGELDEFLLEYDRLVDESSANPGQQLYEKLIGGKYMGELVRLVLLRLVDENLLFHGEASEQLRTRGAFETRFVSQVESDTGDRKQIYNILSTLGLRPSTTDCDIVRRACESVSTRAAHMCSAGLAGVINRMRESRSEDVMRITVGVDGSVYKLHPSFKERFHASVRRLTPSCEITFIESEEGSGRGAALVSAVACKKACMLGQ
T1 sequence (Q14397 whole entry, looked up): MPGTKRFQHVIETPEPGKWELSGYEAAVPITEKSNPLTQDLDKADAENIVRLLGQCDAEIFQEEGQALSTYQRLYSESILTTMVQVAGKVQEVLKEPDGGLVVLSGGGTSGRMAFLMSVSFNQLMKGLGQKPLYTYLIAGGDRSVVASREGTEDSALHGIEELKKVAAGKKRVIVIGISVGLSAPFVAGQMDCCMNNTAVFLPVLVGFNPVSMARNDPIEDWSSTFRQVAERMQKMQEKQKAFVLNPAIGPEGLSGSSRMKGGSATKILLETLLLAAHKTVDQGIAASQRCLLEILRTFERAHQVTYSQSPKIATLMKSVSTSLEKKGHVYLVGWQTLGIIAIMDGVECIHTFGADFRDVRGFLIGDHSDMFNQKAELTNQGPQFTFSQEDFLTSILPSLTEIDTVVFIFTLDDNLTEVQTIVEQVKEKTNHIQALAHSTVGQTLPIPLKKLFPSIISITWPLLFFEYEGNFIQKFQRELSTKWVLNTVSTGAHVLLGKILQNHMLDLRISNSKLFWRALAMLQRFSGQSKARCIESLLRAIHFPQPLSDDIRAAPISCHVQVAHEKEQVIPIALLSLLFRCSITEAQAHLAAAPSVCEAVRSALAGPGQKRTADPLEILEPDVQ

Take `O=S(=O)(O)c1ccc2nc(-c3ccccc3)[nH]c2c1`: the max response in assay [1] is 9.66% (inactive). The Potency result in assay [2] and in assay [3] was “inactive” in each case.

Regarding `CCCC(=O)O[C@]1(C(=O)COC(=O)CC)CC[C@H]2[C@@H]3CCC4=CC(=O)CC[C@]4(C)[C@H]3[C@@H](O)C[C@@]21C`, the max response in [1] was 31.6% (inactive). Besides, the Potency entry in assay [2] and in assay [3] was “inactive” in each case.

For `COc1c(C)c2c(c(O)c1C/C=C(\C)CCC(=O)OCCN1CCOCC1)C(=O)OC2`, the max response in assay [1] was 2.71% (inactive). Moreover, the Potency entry in assay [2] was “inactive”. The compound was classed as inactive in assay [4].

On to `O=C(O)C(=O)Nc1cccc(-c2nn[nH]n2)c1`, for which the max response in [1] is -10.1% (inactive). Further, in assay [2], the Potency entry is “inactive”. Besides, the result in [4] was inactive.

For the compound `CN1CCC(=C2c3ccccc3CCc3cccnc32)CC1`, in assay [1], the max response was 7.49% (inactive). In addition, the Potency result in assay [2] and in assay [3] was “inactive” in each case.

On to `C[N+](C)(CCOc1ccccc1)Cc1cccs1`, for which the Potency result in [2] and in assay [3] was “inactive” each time.

In turn, `NCC[C@H](O)C(=O)N[C@@H]1C[C@H](N)[C@@H](O[C@H]2O[C@H](CN)[C@@H](O)[C@H](O)[C@@H]2O)[C@H](O)[C@@H]1O[C@H]1O[C@H](CO)[C@@H](O)[C@H](N)[C@@H]1O` returned a parasite growth, % of DMSO control in assay [5] of 98% [at 0.217 µM]. This compound also registered a parasite growth remaining, % of DMSO control (lower = more inhibition) in assay [6] of 89.8% [at 0.217 µM]. The parasite growth, % of control (lower = inhibition) in [7] worked out at 163% [at 0.217 µM]. The same compound displayed a growth, % of control in assay [8] of 94.3% [at 0.217 µM]. Moreover, the activity change, negative = inhibition in [2] is -1.8% [at 0.568 µM] (inactive); in assay [4], 13.4% [at 0.568 µM] (inactive).

`O=C(CS(=O)Cc1ccco1)NC/C=C\COc1cc(CN2CCCCC2)ccn1` (stereo not drawn): in [1], the max response is 9.57% (inactive). Besides, the Potency result in assay [2] is “inactive”. Further, the result in assay [4] was inactive.

With `c1ccc(C(O[C@H]2CCCN(CCc3ccc4c(c3)OCO4)C2)c2ccccc2)cc1`, the max response in [1] was -6.18% (inactive). For the same compound, in assay [2], the Potency result was “inactive”. Further, the outcome in assay [4] was inactive.

In the case of `CC1(C)O[C@@H]2C[C@H]3[C@@H]4C[C@H](F)C5=CC(=O)C=C[C@]5(C)[C@@]4(F)[C@@H](O)C[C@]3(C)[C@]2(C(=O)CO)O1`, the max response in [1] was -5.96% (inactive). For the same compound, the Potency result in assay [2] was “inactive”. In addition, the outcome in assay [4] was inactive.

As for `C=CCOc1cc(Cl)ccc1C(=O)NCCN(CC)CC`, in assay [1], the max response was 9.51% (inactive). In addition, the Potency entry in assay [2] was “inactive”. Moreover, the outcome in assay [4] was inactive.

Take `CN=C(N)NC(=O)Nc1c(C)cccc1C`: the max response in assay [1] is 9.51% (inactive). Besides, the Potency result in [2] was “inactive”.

Turning to `CCCCCC(=O)O[C@]1(C(C)=O)CC[C@H]2[C@@H]3CCC4=CC(=O)CC[C@]4(C)[C@H]3CC[C@@]21C`, in [2], the Potency entry was “inactive”. In addition, in assay [3], the Potency was 10.3 µM (active).

Regarding `NC(N)=NCCCCN=C(N)N`, the compound was classed as inactive in assay [9], in [10], in [11] and in assay [12]. The Potency result in assay [13] was “inactive”.

With `CCCCC(CC)COC(=O)c1ccccc1C(=O)O` (stereo not drawn), the result in [14] was inactive.

Regarding `O=C(Nc1ccc(Cl)cc1)Nc1ccc(Cl)c(Cl)c1`, the remaining parasite growth % (stronger effect = lower value) in [15] is -1.23%. Moreover, the activity, percent of control in [16] is -0.0718%.

Take `CC(=O)OCC(=O)Nc1cc(C#N)cc(NC(=O)COC(C)=O)c1Cl`: the Potency result in assay [17] is “inactive”.
